This is part of a sample that, as a whole, favours compounds with a hit. Of some 83,000 tested, about 20% had one in any assay.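 Single-concentration screen, 48 h exposure, 96-well plates. Endpoint: percent growth. Below 10 = active.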 A number with no mark means an inactive call. Active and inactive are the calls of the source.
What follows are compounds tested on A549/ATCC NSCLC (assay: NCI-60 one-dose screen, 48 h (100 = growth as untreated, 0 = no growth, -100 = all killed)). Conditions: 10 µM unless noted.

Row | Structure (SMILES) | growth
1 | Cc1cccc(NC(=O)[C@]23CCC(C)(C)CC2C2=CCC4[C@@]5(C)C[C@@H](O)[C@H](O)[C@@](C)(CO)C5CC[C@@]4(C)[C@]2(C)CC3)c1 (some centres undefined) | 21.1%
2 | CC(=O)Nc1ccc(-n2cnc3ccc(-c4ccc(O)cc4)cc32)cc1 | 44%
3 | NC(=S)Nc1cccc(NC(N)=S)c1 | 93.9%
4 | O=C(/C=C/c1ccc(O)c(O)c1)NC1CCOC1O (centres undefined) | 99.4%
5 | CCN1C(=O)/C(=N\N=C(/C)c2ccc3c(c2)Nc2ccccc2S3)c2cc(Cl)ccc21 | 49.8%
6 | S=C(NCCc1ccccc1)Nc1ccc(OCc2nc3ccccc3[nH]2)cc1 | 101%
7 | COc1ccc(-c2nc(SC(C)C)nc(NCCc3c[nH]c4ccccc34)c2C#N)cc1 | 47.1%
8 | S=C(Nc1ccccc1)Nc1ccc(OCc2nc3ccccc3[nH]2)cc1 | 31%
9 | CC1(C)CC[C@]2(C(=O)Nc3ccc(Br)cc3)CC[C@]3(C)C(=CCC4[C@@]5(C)C[C@@H](O)[C@H](O)[C@@](C)(CO)C5CC[C@]43C)C2C1 (some centres undefined) | 17.2%
10 | CC12CC[C@@H]3[C@]4(C)COC(c5c(F)cccc5F)O[C@@H]4CC[C@@]3(C)[C@@H]1CC(C1=CCOC1=O)O2 (some centres undefined) | 70.3%
11 | Cc1ccc(Cc2cnc(NC(=O)c3ccc(/C=C4\SC(=S)N(C)C4=O)cc3)s2)cc1 | 43.2%
12 | CC(=O)Nc1ccc(-n2cnc3cc(-c4ccc(O)cc4)ccc32)cc1C(F)(F)F | 19.4%
13 | Cn1cc(NC(=O)c2cc(NC(=O)c3ccc(/C=C/c4ccccc4)cc3)cn2C)cc1C(=O)NCCCN1CCOCC1 | 26.9%
14 | CN(C)CCCNC(=O)c1cc(NC(=O)c2cc(NC(=O)c3ccc(/C=C/c4ccccc4)cc3)cn2C)cn1C | 35.7%
15 | CC(=O)OC[C@@]1(C)C2CC[C@]3(C)C(CC=C4C5CC(C)(C)CC[C@]5(C(=O)Nc5ccc(Br)cc5)CC[C@]43C)[C@@]2(C)C[C@@H](OC(C)=O)[C@@H]1OC(C)=O (some centres undefined) | 38.9%
16 | COc1ccc(NC(=O)Cn2c(O)c(N=Nc3ccc(S(N)(=O)=O)cc3)c3ccccc32)cc1 | 24.6%
17 | S=C(Nc1ccc(OCc2nc3ccccc3[nH]2)cc1)NC1CCCCC1 | 105%
18 | Cc1ccc(NC(=O)[C@]23CCC(C)(C)CC2C2=CCC4[C@@]5(C)C[C@@H](O)[C@H](O)[C@@](C)(CO)C5CC[C@@]4(C)[C@]2(C)CC3)cc1 (some centres undefined) | 20.5%
19 | O=S(=O)(Nc1cccc(-n2cnc3cc(-c4ccc(O)cc4)ccc32)c1)C1CC1 | 37.7%
20 | Cn1cc(-c2nnc(N)nc2-c2c[nH]c3ccccc23)c2cccnc21 | 46%
21 | CN(C)c1ccnc(CNCCSC2(c3ccc(C(F)(F)F)cc3)c3ccccc3CCc3ccccc32)c1 | -27.6% (active)
22 | CC1=C(C(=O)OC(C)C)C(c2cccc(O)c2)NC(=S)N1 (centres undefined) | 103%
23 | N/N=C(\N)c1c(N)nc(=S)[nH]c1-c1ccc(Cl)cc1Cl | 104%
24 | COc1ccc2[nH]cc(-c3nnc(N)nc3-c3c[nH]c4ncc(Br)cc34)c2c1 | 98.2%
25 | COc1cc(C2CC(c3cc(OC)c(OC)c(OC)c3)=NN2c2ccccc2)ccc1OCc1ccc(C)cc1 (centres undefined) | 102%
26 | O=C(N/N=C/c1ccc(-c2ccc(O)cc2)o1)c1[nH]c2ccc(Br)cc2c1-c1ccccc1 | 11.2%

What follows are compounds tested on 786-0 renal in the same assay as above. Conditions: 10 µM unless noted.

Row | Structure (SMILES) | growth
27 | C=C1CCC2C3(C)COC(c4cc(F)cc(F)c4)OC3CCC2(C)C1CC(O)C1=CCOC1=O (centres undefined) | 30.3%
28 | CC(=O)Nc1ccc(C(=O)NC(=S)Nc2ccc(S(N)(=O)=O)cc2)cc1 | 95.5%
29 | COc1cc(C2CC(c3cc(OC)c(OC)c(OC)c3)=Nc3c(N)nc(N)nc3N2)ccc1Oc1nc(NCCO)nc(N2CCOCC2)n1 (centres undefined) | 97.6%
30 | CC1=C(C(=O)c2ccccc2)C(c2cccc(Cl)c2Cl)n2c(nc3ccccc32)N1 (centres undefined) | 37.9%
31 | CN1CCc2c(sc3ncnc(N/N=C/c4ccc(Cl)cc4Cl)c23)C1 | -93.9% (active)
32 | O=C(COc1ccc(NC(=O)Nc2ccc(Cl)c(Cl)c2)cc1)N=Nc1c(O)[nH]c2ccc(Br)cc12 | -70.3% (active)
33 | Cn1cc(NC(=O)c2cc(NC(=O)c3ccc(C#Cc4ccccc4)cc3)cn2C)cc1C(=O)NCCCN1CCOCC1 | -4.75% (active)
34 | COCOc1cc2oc(C(=O)N[C@@H](Cc3ccccc3)C(O)C(=O)NCc3ccccc3)c(C)c(=O)c2cc1OCOC (some centres undefined) | 14.5%
35 | Cc1ccc(C(=O)CSc2nc3ccc(C)cc3c(=O)n2-c2ccc(F)cc2)cc1 | -3.55% (active)
36 | CC(C)c1ccc2c(N)c(C(=O)Nc3ccc(C(F)(F)F)cn3)sc2n1 | 64.3%
37 | CN(C)CCn1c2ccccc2c2nc3ccc([N+](=O)[O-])cc3nc21 | 1.77% (active)
38 | COc1cc2c(c(OC)c1OC)C(=O)CC(c1cccc(NC(=O)c3cc(NC(=O)[C@H](CO)NC(=O)OC(C)(C)C)ccc3Cl)c1)O2 (some centres undefined) | 42.8%
39 | Cc1cccc(NC(=O)[C@]23CCC(C)(C)CC2C2=CCC4[C@@]5(C)C[C@@H](O)[C@H](O)[C@@](C)(CO)C5CC[C@@]4(C)[C@]2(C)CC3)c1 (some centres undefined) | 22.7%
40 | CC(=O)Nc1ccc(-n2cnc3ccc(-c4ccc(O)cc4)cc32)cc1 | 48.5%
41 | NC(=S)Nc1cccc(NC(N)=S)c1 | 108%
42 | O=C(/C=C/c1ccc(O)c(O)c1)NC1CCOC1O (centres undefined) | 97.2%
43 | CCN1C(=O)/C(=N\N=C(/C)c2ccc3c(c2)Nc2ccccc2S3)c2cc(Cl)ccc21 | 75%
44 | S=C(NCCc1ccccc1)Nc1ccc(OCc2nc3ccccc3[nH]2)cc1 | 105%
45 | COc1ccc(-c2nc(SC(C)C)nc(NCCc3c[nH]c4ccccc34)c2C#N)cc1 | 30.3%

Row | Structure (SMILES) | growth
46 | S=C(Nc1ccccc1)Nc1ccc(OCc2nc3ccccc3[nH]2)cc1 | 31.8%
47 | CC1(C)CC[C@]2(C(=O)Nc3ccc(Br)cc3)CC[C@]3(C)C(=CCC4[C@@]5(C)C[C@@H](O)[C@H](O)[C@@](C)(CO)C5CC[C@]43C)C2C1 (some centres undefined) | -28.2% (active)
48 | CC12CC[C@@H]3[C@]4(C)COC(c5c(F)cccc5F)O[C@@H]4CC[C@@]3(C)[C@@H]1CC(C1=CCOC1=O)O2 (some centres undefined) | 46.8%
49 | Cc1ccc(Cc2cnc(NC(=O)c3ccc(/C=C4\SC(=S)N(C)C4=O)cc3)s2)cc1 | 37.8%
50 | CC(=O)Nc1ccc(-n2cnc3cc(-c4ccc(O)cc4)ccc32)cc1C(F)(F)F | 20.3%
51 | Cn1cc(NC(=O)c2cc(NC(=O)c3ccc(/C=C/c4ccccc4)cc3)cn2C)cc1C(=O)NCCCN1CCOCC1 | 27.9%
52 | CN(C)CCCNC(=O)c1cc(NC(=O)c2cc(NC(=O)c3ccc(/C=C/c4ccccc4)cc3)cn2C)cn1C | 42.3%
53 | CC(=O)OC[C@@]1(C)C2CC[C@]3(C)C(CC=C4C5CC(C)(C)CC[C@]5(C(=O)Nc5ccc(Br)cc5)CC[C@]43C)[C@@]2(C)C[C@@H](OC(C)=O)[C@@H]1OC(C)=O (some centres undefined) | 51.2%
54 | COc1ccc(NC(=O)Cn2c(O)c(N=Nc3ccc(S(N)(=O)=O)cc3)c3ccccc32)cc1 | -25.3% (active)
55 | S=C(Nc1ccc(OCc2nc3ccccc3[nH]2)cc1)NC1CCCCC1 | 93%
56 | Cc1ccc(NC(=O)[C@]23CCC(C)(C)CC2C2=CCC4[C@@]5(C)C[C@@H](O)[C@H](O)[C@@](C)(CO)C5CC[C@@]4(C)[C@]2(C)CC3)cc1 (some centres undefined) | 17.1%
57 | O=S(=O)(Nc1cccc(-n2cnc3cc(-c4ccc(O)cc4)ccc32)c1)C1CC1 | 40.1%
58 | Cn1cc(-c2nnc(N)nc2-c2c[nH]c3ccccc23)c2cccnc21 | 54.9%
59 | CN(C)c1ccnc(CNCCSC2(c3ccc(C(F)(F)F)cc3)c3ccccc3CCc3ccccc32)c1 | -6.83% (active)
60 | CC1=C(C(=O)OC(C)C)C(c2cccc(O)c2)NC(=S)N1 (centres undefined) | 106%
61 | N/N=C(\N)c1c(N)nc(=S)[nH]c1-c1ccc(Cl)cc1Cl | 101%
62 | COc1ccc2[nH]cc(-c3nnc(N)nc3-c3c[nH]c4ncc(Br)cc34)c2c1 | 74.8%
63 | COc1cc(C2CC(c3cc(OC)c(OC)c(OC)c3)=NN2c2ccccc2)ccc1OCc1ccc(C)cc1 (centres undefined) | 102%
64 | O=C(N/N=C/c1ccc(-c2ccc(O)cc2)o1)c1[nH]c2ccc(Br)cc2c1-c1ccccc1 | -16.7% (active)

— PubChem BioAssay (NCI)
